PP5 inh: blocks human protein phosphatase 5 activity. inhibition, % at 6.7 µM. 320,000 tested, 0.18% active. P53041. AID 1987. purified PP5c, OMFP substrate fluorescence;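 active means inhibition above the campaign's mean inhibition across all tested compounds plus 3 SD, cut at about 9.5% in these data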;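 further: 0% = DMSO only and 100% = 100 µM cantharidin control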
Target sequence (P53041 whole entry, looked up): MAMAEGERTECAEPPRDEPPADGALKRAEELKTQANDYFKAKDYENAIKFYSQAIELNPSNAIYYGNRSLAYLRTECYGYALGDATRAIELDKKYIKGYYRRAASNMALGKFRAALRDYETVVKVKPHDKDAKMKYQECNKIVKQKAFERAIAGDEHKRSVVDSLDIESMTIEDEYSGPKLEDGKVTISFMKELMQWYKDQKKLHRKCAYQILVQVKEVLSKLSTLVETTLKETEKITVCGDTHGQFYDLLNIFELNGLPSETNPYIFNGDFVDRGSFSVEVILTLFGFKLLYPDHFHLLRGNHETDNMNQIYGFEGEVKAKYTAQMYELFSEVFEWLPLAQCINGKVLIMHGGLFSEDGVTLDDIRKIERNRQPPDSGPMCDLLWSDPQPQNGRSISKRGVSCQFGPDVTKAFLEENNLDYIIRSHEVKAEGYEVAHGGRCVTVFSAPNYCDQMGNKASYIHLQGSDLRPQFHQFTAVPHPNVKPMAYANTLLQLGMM
EBNA-1 inhibitor: blocks EBNA-1 binding to DNA; AID 1950; inhibition, % at 14.8 µM; EBNA-1 DNA binding, fluorescence polarization; 300,000 tested, 0.34% active; in the data active means inhibition above about 28%
MsrA inhibitor: inhibitors of bovine MsrA. purified bovine MsrA, absorbance read-out. inhibition, % at 15.5 µM. 360,000 tested, 0.75% active. AID 651718;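 further: 0% = vehicle wells with enzyme and 100% = reference inhibitor wells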
MsrA act: activates bovine MsrA enzyme. purified bovine MsrA, absorbance read-out. activation, % at 10.6 µM. 360,000 tested, 0.3% active; in the data active means activation above about 7.5%;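 further: 0% = vehicle and 100% = reference activator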
ZTA DNA inh: ZTA (EBV) inhibition in EBNA-1 counter-screen; P03206; ZTA-DNA binding, fluorescence polarization; inhibition, % at 11 µM; 320,000 tested, 0.15% active; AID 2234; in the data active means inhibition above about 33%
PP1 counter: PP1-alpha (human) inhibition in PP5 counter-screen; P62136; inhibition, % at 6.7 µM; AID 2235; 320,000 tested, 0.9% active; purified PP1alpha, OMFP fluorescence;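 active means inhibition above the mean inhibition of all tested compounds plus 3 SD, computed separately for each screening campaign, cut at about 15% in these data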
MsrA conf: bovine MsrA inhibition, confirmed; purified bovine MsrA, absorbance read-out; inhibition, % at 15.5 µM; 2,300 tested, 41% active; shares compounds with MsrA inhibitor;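 further: coupled to thioredoxin reductase with NADPH and selenocystamine and DMSO as substrate; 0% = vehicle only and 100% = full effect of reference inhibitor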
Numbers without * were called inactive; · = not tested or not shown. Most compounds without a hit are left out; they make up all but 2.3% or so of the library. Unless noted, no stated cut-off is given here; in the data, active means inhibition above about 4.5%; inactive means the rest.

SMILES	PP5 inh	EBNA-1 inhibitor	MsrA inhibitor	MsrA act	ZTA DNA inh	PP1 counter	MsrA conf
O=C1C=C(Nc2ccc(F)cc2)c2ccccc2C1=O	2.8	·	-0.3	2.6	-5.8	1.5	·
Cc1ccccc1Nc1ncnc2[nH]ncc12	·	·	14.2*	-1.4	·	·	11.6*
CCOC(=O)CC(=O)CSc1nc2c(sc(=S)n2-c2ccccc2)c(=O)[nH]1	0.8	0.1	6.0*	-4.9	6.9	0.2	2.5
COc1ccc(/C=C(/NC(=O)c2ccccc2)C(=O)N/N=C/c2ccc3c(c2)OCO3)cc1OC	·	·	6.4*	-5.1	·	·	5.1*
Oc1c(Br)cc(Br)cc1/C=N/Nc1ccc(Cl)nn1	1.8	-4.0	-0.7	-3.1	-24.0	-2.2	·
COc1ccc(N/C=C2\CCOC2=O)cc1	0.6	-19.0	5.4*	-14.2	1.5	-6.6	3.6
CC1CCCN(CCCN2C(=O)C3C(C(=O)Nc4cccc(Cl)c4)C4C=CC3(O4)C2C(=O)NC2CCCCC2)C1 (configuration not stated)	-3.4	5.0	-0.3	-6.6	0.8	-2.9	·
COc1ccc(CCNC(=O)Cn2ccc3c(OC)cccc3c2=O)cc1OC	-1.4	3.5	1.3	-1.1	5.5	-3.2	·
NC(=O)CSc1nc2scc(-c3ccco3)c2c(=O)n1-c1ccccc1	4.3	3.5	1.3	-4.6	-18.5	9.4	·
Cc1cc2oc3ccc(NCCCN4CCOCC4)cc3c(=O)c2cc1C	3.4	-1.4	-0.3	-0.4	3.5	0.6	·
C/C(=N\Nc1ccc(S(N)(=O)=O)cc1[N+](=O)[O-])c1ccc2c(c1)OCO2	·	·	20.6*	-3.1	·	·	15.3*
C(=N\Nc1nc2ccccc2[nH]1)/c1cccs1	2.0	0.3	1.1	-0.5	-10.1	0.6	·
COc1ccc(-n2c(C)cc(C(=O)CSc3nnc(-c4ccoc4C)n3C)c2C)cc1	-1.0	-4.2	1.5	-2.4	14.8	1.8	·
O=C(COC(=O)CNC(=O)C1CCCCC1)Nc1cc(C(F)(F)F)ccc1Cl	-0.4	·	0.1	0.0	11.6	-4.6	·
Cc1cc(C)n(C(=O)c2ccc(C)o2)n1	0.1	3.9	-1.1	-8.5	-12.6	1.2	·
CC(=O)c1ccc(-c2nc3ccccc3n2C)o1	-1.5	7.4	6.7*	-1.1	10.6	-3.0	2.5
Cc1ccc(/C=N/N=C2/NC(=O)CS2)o1	1.4	5.5	5.5*	-7.5	-6.4	0.4	3.5
O=C(Nc1ccc(C(=O)O)cc1)/C(=C\C=C\c1ccccc1)NC(=O)c1ccccc1Br	3.1	-6.1	8.7*	-11.9	6.1	2.7	6.4*
COc1ccc(C(C(=O)NCCC(C)C)N(CCN2CCOCC2)C(=O)Cn2nnc3ccccc32)c(OC)c1 (configuration not stated)	2.2	-11.6	-0.1	-3.8	-19.7	0.4	·
COc1ccc(NC(=O)CSc2ccc3nnc(CCNC(=O)c4ccccc4)n3n2)cc1OC	0.5	-2.4	-0.5	-5.2	-13.8	-1.4	·
CC(/C=N\NC(=O)CN1CCN(S(=O)(=O)c2ccc(C)cc2)CC1)=C\c1ccccc1	1.3	11.3	-0.3	-1.4	17.9	1.7	·
N#C/C(=C\C=C\c1ccccc1)C(=O)N1CCCC1	0.8	-2.5	4.8*	-3.2	3.7	-0.1	4.8*
CCC(OC(=O)c1ccco1)C(=O)NCc1ccc2c(c1)OCO2 (configuration not stated)	0.4	-4.0	-1.4	-0.4	-3.9	-3.0	·
CCC(C)Sc1nc2ccccc2n1CC(=O)O (configuration not stated)	-0.7	6.8	-0.5	3.9	18.1	-3.0	·
CCc1nn(CC(=O)NCCC2=CCCCC2)c(=O)c2cc3cc(F)ccc3n12	-3.7	-1.0	-1.5	-2.0	-4.7	-3.2	·
SMILES	PP5 inh	EBNA-1 inhibitor	MsrA inhibitor	MsrA act	ZTA DNA inh	PP1 counter	MsrA conf
O=C(O)c1ccc(N/N=C/c2cccc3nccnc23)cc1	0.6	-10.1	5.3*	-8.4	-20.3	0.5	3.8
CCN(CC)c1ccc(/C=N/n2c(C)cc(C)cc2=O)cc1	-2.0	7.9	5.1*	-6.3	-5.1	-2.4	4.1
COc1ccc(-c2cc(C(F)(F)F)nc(SCC(=O)N(C)Cc3cn(C)nc3C)n2)cc1OC	0.4	8.4	6.0*	-7.8	7.6	-1.1	3.9
CN(C)S(=O)(=O)c1ccc2nc(NC(=O)c3cccs3)sc2c1	2.4	2.5	6.2*	-2.8	-12.5	4.7	5.4*
C#CCN1C(=O)[C@]2(OCCC=C[C@H]2C)c2cc(OC)ccc21	·	·	2.6	·	·	·	·
COC(=O)CCC(=O)OC1(C)C(=O)C2=CN(Cc3ccco3)C(c3ccc(OC)cc3)=CC2=C(Br)C1=O (configuration not stated)	2.8	11.4	·	·	4.9	0.2	·
CC1CCN(N=Nc2nc3c([nH]2)c(=O)n(C)c(=O)n3C)CC1	·	·	7.8*	0.8	·	·	5.5*
CC(=O)c1cc2c(cc1NC(=O)c1ccc(-n3nc(C)cc3C)cc1)OCO2	·	·	1.1	4.2	·	·	·
CC1(C)CC(N2CCCC2)=CC(=[N+]2CCCC2)C1	0.0	11.0	5.9*	-9.9	-1.1	3.0	2.5
NC(=O)c1cc(S(=O)(=O)N2CCN(c3ccc([N+](=O)[O-])cc3)CC2)cs1	-0.1	-2.6	7.8*	-2.3	-11.6	0.3	4.8*
COc1ccc(/C=N/NC(=O)c2cc(=O)[nH]c3ccccc23)cc1OC	0.8	9.2	4.7*	-16.8	12.4	-1.0	3.5
Cc1ccc(N2CC(C(=O)Nc3ccc(S(=O)(=O)N4CCOCC4)cc3)CC2=O)cc1Cl (configuration not stated)	3.2	7.7	-0.2	-3.8	15.4	-2.9	·
Cc1ccnc(N=Cc2nc(-c3ccccc3Br)oc2O)c1	0.3	-7.8	6.5*	-4.8	-12.7	1.8	0.9
CNC1=C(N(C(C)=O)c2ccc(Br)cc2)C(=O)c2ccccc2C1=O	3.7	-5.1	36.4*	4.1	-13.8	4.0	5.5*
O=S(=O)(O)c1ccc(N2N=C(c3ccccc3)CC2c2ccccc2)cc1 (configuration not stated)	3.7	6.2	5.8*	-4.5	5.2	1.0	3.1
COc1ccc(Nc2nc3cc(C)ccc3cc2C#N)cc1	1.6	15.0	8.7*	-3.6	8.7	0.9	6.9*
O=C(O)c1cccc(-c2ccc(/C=N/NC(=O)c3cccnc3)o2)c1	1.9	8.6	5.9*	-4.6	-3.3	-3.3	6.7*
Oc1ccc(/C=N/Nc2ncnc3c2ncn3Cc2ccccc2)cc1O	0.4	4.8	4.5	-5.6	14.0	9.0	·
CC1CC(C)CN(CCCNS(=O)(=O)c2ccc3c(c2)CCN3C(=O)C2CC2)C1 (configuration not stated)	-1.5	-6.1	-1.2	-1.4	-24.3	0.6	·
C=CCOc1c(CNC2CCCC2)cc(Cl)cc1OC	-3.0	3.6	-0.1	-0.9	3.7	-3.0	·
Cc1ccc(C)c(Cn2c3ccccc3c3cnn(CC(=O)NCCCN4CCOCC4)c(=O)c32)c1	-2.3	0.8	0.0	-1.7	-2.5	-2.7	·
CC(=O)N(Cc1ccccc1C)c1cccc(C)c1C	2.8	4.2	1.7	-4.0	8.5	1.5	·
COc1c(O)ccc(/C=N/NC(=O)c2ccc3c(c2)OCCO3)c1[N+](=O)[O-]	0.5	-10.1	7.2*	-6.2	-7.6	1.9	4.4
Cc1cc(C)c(S(=O)(=O)c2cccc(Br)c2C)c(Cl)n1	·	·	1.1	-1.9	·	·	·
COc1ccccc1/C=C/C=N/NC(=O)c1ccc(=O)n(C)c1	0.8	8.6	8.1*	-11.6	4.3	-4.7	6.9*

Screens (PubChem)
